Compounds with a hit are over-represented: about 3.1% of the library has one in this group of screens.
CD11b adhes inh: blocks human CD11b/CD18 adhesion to fibrinogen; K562 CD11b/CD18 adhesion to fibrinogen, ATPlite luminescence; Mn2+ added to activate the integrin; inhibition, % at 10 µM; actives 0.54% (n = 93,000);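 active = primary inhibition of 50% or more at 10 µM, then 40% or more on retest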
ERb SRC1 inh: blocks coactivator binding to human estrogen receptor beta | TR-FRET ER-beta LBD / SRC1-Cy5 peptide binding; receptor agonist-loaded with 1 µM estradiol | inhibition, % at 25.6 µM | actives 1.3% (n = 86,000) | AID 633;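 active = compounds whose percent inhibition of the receptor-coactivator binding signal exceeds about 50% in the single-dose screen, limit read from the data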;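 note: 0% = receptor plus peptide wells without compound and 100% = peptide-only wells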
Target sequence (Q92731 whole entry, looked up, the tested form may be a part): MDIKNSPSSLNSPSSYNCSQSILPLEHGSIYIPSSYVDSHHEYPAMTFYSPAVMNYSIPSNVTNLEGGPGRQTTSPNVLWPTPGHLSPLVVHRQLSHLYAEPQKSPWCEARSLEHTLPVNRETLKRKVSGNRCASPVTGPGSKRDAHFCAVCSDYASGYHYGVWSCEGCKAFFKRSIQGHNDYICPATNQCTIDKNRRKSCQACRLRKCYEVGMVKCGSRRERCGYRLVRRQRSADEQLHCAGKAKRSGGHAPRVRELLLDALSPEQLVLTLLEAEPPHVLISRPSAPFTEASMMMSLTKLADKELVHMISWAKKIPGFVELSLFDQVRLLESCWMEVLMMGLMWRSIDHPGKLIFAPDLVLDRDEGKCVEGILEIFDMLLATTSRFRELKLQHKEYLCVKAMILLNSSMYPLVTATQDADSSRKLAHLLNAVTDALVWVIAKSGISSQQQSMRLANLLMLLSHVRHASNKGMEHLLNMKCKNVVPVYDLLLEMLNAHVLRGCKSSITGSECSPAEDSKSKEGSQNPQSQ
ERa coact pot: enhances coactivator binding to human estrogen receptor alpha | P03372 | TR-FRET ERalpha-LBD/SRC-Cy5 coactivator binding, 2 h; 100 = basal binding, no effect | coactivator binding (% of control), % at 25.6 µM | actives 1.3% (n = 86,000); in the data active = activity above about 200%;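 note: binding measured in presence of low estradiol as agonist stimulus; 0% = peptide alone without receptor and 100% = receptor with peptide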
Mac1 fbg enh: enhancers of human CD11b/CD18 binding to fibrinogen; activation, % at 10 µM; K562 CD11b/CD18 adhesion to fibrinogen, ATPlite luminescence; P05107+P11215; actives 0.07% (n = 93,000); AID 1499;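 active = 10 µM primary screen giving 50% or more activity, confirmed by 40% or more on retest at that dose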
ERa SRC1 inh: blocks coactivator binding to human estrogen receptor alpha; actives 1.7% (n = 86,000); TR-FRET ER-alpha LBD / SRC-1 peptide, estradiol-bound; inhibition, % at 25.6 µM; AID 629; P03372; in the data active = inhibition above about 50%;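 note: 0% = receptor plus peptide control and 100% = peptide only without receptor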
* marks the source's active call; other numbers are inactive results; / = not tested or not shown; [ ] = dose if it differs, or a comment.

SMILES | CD11b adhes inh | ERb SRC1 inh | ERa coact pot | Mac1 fbg enh | ERa SRC1 inh
CC(=O)c1oc2ccccc2c1NC(=O)COC(=O)c1ccc(-n2nc(C)cc2C)cc1 | -3 | 32 | 79 | 5 | 75*[fluorescence artefact?]
COc1ccc(C(=O)Nc2ccccc2C(=O)NC(C(=O)NCc2ccco2)C(C)C)cc1 (centres undefined) | 14 | 39 | 242*[fluorescence artefact?] | -2 | 40
Cc1cccc(Sc2nc(-c3ccccc3)ccc2C#N)c1 | -3 | / | / | -3 | /
Cc1ccc2c(c1)[nH]c1c(N3CCN(Cc4ccc5c(c4)OCO5)CC3)ncnc12 | 90 | -1 | 86 | -11 | 0
Cc1ccc(S(=O)(=O)Nc2nc3ccccc3nc2N2CCN(c3ccccc3F)CC2)cc1 | 66 | 4 | 102 | -7 | 8
O=C(Cn1cnc2sc(-c3ccccc3)cc2c1=O)NCCc1ccccc1 | -6 | 37 | 213*[fluorescence artefact?] | -2 | 43
O=C(Nc1ccc(Cn2cccn2)cc1)c1ccc(COc2ccc(Br)cc2)cc1 | -5 | / | / | 52* | /
CN(C)c1nccc(Nc2ccccc2)c1C#N | 14 | -12 | 126 | -2 | 99*[fluorescence artefact?]
c1ccc(C2(Cn3ccc4ccccc43)OCCO2)cc1 | -7 | -6 | 137 | -3 | 99*[fluorescence artefact?]
CCOC(=O)c1ccc(NS(=O)(=O)c2ccc(SC)cc2)cc1 | -13 | -2 | 50 | -1 | 19
CCOC(=O)N1CCC(n2c(=S)[nH]c3cc(OCC)c(OCC)cc3c2=O)CC1 | -41 | 52*[fluorescence artefact?] | 106 | 47 | 41
C=CCn1cnc2c(c1=O)c1nc3ccccc3nc1n2/N=C/c1cccc(OC)c1OC | -10 | -1 | 66 | 93 | 85*[fluorescence artefact?]
CC(C)Cn1c(-c2cccs2)nc2ccccc21 | 4 | 57* | 85 | -4 | -5
CCCCc1nc(SCC(=O)Nc2cc(C)on2)n[nH]1 | -1 | 98*[fluorescence artefact?] | 110 | 1 | -6
O=C(CSc1nnc(-c2ccccc2O)o1)N1CCc2ccccc2C1 | -6 | 27 | 239*[fluorescence artefact?] | -3 | 23
COc1cc(C)c(S(=O)(=O)n2ccc(C)n2)cc1C | -21 | 3 | 106 | -4 | 7
CC1(C)CCCN(C(=O)c2coc(=O)c(Br)c2)C1 | / | 83* | 14 | / | 90*[fluorescence artefact?]
Cc1cc(C)cc(N(CC(=O)O)S(=O)(=O)c2c(C)noc2C)c1 | 4 | -2 | 105 | -6 | -9
Cc1cc(C)c(S(=O)(=O)/N=C2\C=CC(=O)C(Cl)=C2)c(C)c1 | 67* | 61* | 82 | 27 | 70*
Cc1cc(NC(=O)CSc2nc3c(c(=O)n2-c2ccc(Br)cc2)SCC3)no1 | / | 29 | 126 | / | 60*[fluorescence artefact?]
COc1ccc(CNC(=O)c2nnn(Cc3ccc(OC)cc3)c2N)cc1 | / | -14 | 208* | / | 7
O=C(Nc1ccc2c(c1)OCO2)Nc1ccc(Br)cn1 | 6 | 33 | 228* | 64 | 15
O=C(Nc1ccon1)c1cc2ccccc2oc1=O | 33 | -14 | 119 | 0 | 22
O=Cc1cn(-c2ccccc2)nc1-c1cc2c(ccc3ccccc32)oc1=O | -22 | 38 | 230*[fluorescence artefact?] | 7 | 52*
CCOC(=O)c1[nH]c(C)c(C(=O)OCC(=O)N2CCc3ccccc32)c1C | 0 | -2 | 94 | -5 | 5
SMILES | CD11b adhes inh | ERb SRC1 inh | ERa coact pot | Mac1 fbg enh | ERa SRC1 inh
COc1cc(C(C)=O)ccc1COc1ccc(C(=O)OC(C)C(=O)NC(N)=O)cc1OC (centres undefined) | -8 | / | / | 91 | /
O=C(NCCc1ccccn1)c1cc(-c2cccc3ccccc23)nc2ccccc12 | 0 | / | / | -3 | /
Cc1csc(N/N=C/c2ccc(O)c([N+](=O)[O-])c2)n1 | 28 | 99*[fluorescence artefact?] | 4 | -2 | 99*[fluorescence artefact?]
O=C(Cn1nnc(-c2cccs2)n1)N1c2ccccc2Sc2ccc(C(F)(F)F)cc21 | / | 1 | 121 | / | 2
COC(=O)c1ccc(NC(=O)CSCc2ccccc2C)cc1 | -17 | 11 | 90 | 1 | 26
c1coc(-c2nnc(-c3ccc4c(c3)OCO4)o2)c1 | 17 | 48 | 60 | 7 | 65*[fluorescence artefact?]
CCCSc1nc2c(cnn2-c2ccccc2)c(=O)[nH]1 | -40 | 13 | 201* | -1 | -6
Cc1ccc(C(=O)N/N=C/c2ccc([N+](=O)[O-])s2)cc1 | 1 | 40 | 36 | 10 | 67*
COC(=O)c1ccc(COC(=O)c2ccc(S(=O)(=O)N3CCC(C)CC3)cc2)o1 | 13 | 7 | 730* | -6 | 19
CCOC(=O)CCP(=O)(O)C(O)c1ccccc1 (centres undefined) | -25 | -2 | 103 | -2 | -3
COc1cc(NC(=O)c2cccs2)c(C(=O)OCC(=O)NCc2ccccc2)cc1OC | 0 | 3 | 269* | 4 | 16
CCC1CCCCN1Cc1ccc(OC)c(C)c1C (centres undefined) | -11 | -5 | 110 | -2 | -4
Cc1cc(-c2csc(N)n2)c(C)n1C | -28 | 83*[fluorescence artefact?] | 109 | 2 | 71*[fluorescence artefact?]
CCCCOC(=O)c1ccc(NC(=O)/C=C/c2cccs2)cc1 | 106 | / | / | -10 | /
COC(=O)c1c(-c2cccc3ccccc23)csc1NC(=O)Cc1ccc(OC)c(OC)c1 | -11 | / | / | 7 | /
COc1cc(C(=O)N2CCN(c3ncnc4sc(C)c(C)c34)CC2)cc(OC)c1OC | 60* | 0 | 123 | -12 | 4
CSc1nnc(Cc2sc(-c3ccccc3)nc2-c2ccccc2)o1 | -44 | -5 | 98 | 9 | 6
Cc1ccccc1Nc1nc(CSc2nnc(-c3ccoc3C)n2C)cs1 | -7 | 7 | 92 | 5 | 0
O=S(=O)(Nc1nc2ccccc2nc1NCc1ccco1)c1ccccc1 | 12 | 6 | 87 | -2 | -8
Cc1ccc(Nc2nc(N)nc(CN3CCN(C(=O)c4ccco4)CC3)n2)cc1Cl | -13 | 2 | 91 | 4 | -4
COc1ccc(S(=O)(=O)N(C)CC(=O)NCc2ccco2)cc1 | / | 7 | 86 | / | 7
COc1cc2c3c(c1)/C(=C1/SC(NC(C)=O)=NC1=O)C(=O)N3C(C)(C)C=C2C | -23 | 54* | 49 | 93 | 77*[fluorescence artefact?]
CC(=O)C1=C(C)NC(SCC(=O)c2ccc(-c3ccccc3)cc2)=C(C#N)C1c1cccnc1 (centres undefined) | / | 29 | 355*[fluorescence artefact?] | / | 38
Cc1cc(=O)oc2cc(OCC(=O)Nc3nnc(C(C)C)s3)ccc12 | -6 | 9 | 488* | 5 | 26
CCn1c(=O)c2cc(C(=O)Nc3cc(C)on3)sc2c2ccccc21 | -3 | 44 | 141 | 25 | 54*[fluorescence artefact?]
SMILES | CD11b adhes inh | ERb SRC1 inh | ERa coact pot | Mac1 fbg enh | ERa SRC1 inh
Cc1ccc(Nc2nc(N)nc(CSc3nncn3C)n2)cc1 | / | 18 | 95 | / | 23
Cc1ccc(-c2csc3ncn(CC(=O)N4CCOCC4)c(=O)c23)cc1C | -33 | 78*[fluorescence artefact?] | 68 | 0 | 16
COc1cc2ncnc(NCc3ccccc3)c2cc1OC | -12 | / | / | -1 | /
Cc1sc2ncnc(NCc3ccco3)c2c1C | 20 | 54* | 61 | -2 | 58*
O=C(Nc1ccc(C2CCCCC2)cc1)C1CCCN(c2ncccn2)C1 (centres undefined) | -6 | -1 | 223*[fluorescence artefact?] | 14 | 16
CCN1CCN(Cc2ccccc2NC(=O)Nc2ccc(C)cc2)CC1 | -2 | -4 | 113 | -2 | -6
Cn1c(=O)cc(SCC(=O)Nc2cccnc2)c2ccccc21 | -8 | -10 | 264*[fluorescence artefact?] | -3 | 5
O=C(CSc1nnc(-c2cccnc2)s1)Nc1ccc(C(=O)O)cc1 | 12 | / | / | -5 | /
O=C(Cc1ccccc1)NC(=S)Nc1ccc2oc(-c3ccccc3)nc2c1 | 0 | / | / | 3 | /
Cc1nnc2sc(-c3ccc(NC(=O)CSc4ccc(Cl)cc4)cc3)nn12 | / | 47 | 130 | / | 49
